From ChEMBL document CHEMBL3988442, “University of Dundee, Small-Polar-MMV Screening Library” (2021)
Out of some 69,000 compounds screened, about 1,000 (1.4%) showed an effect of 50% or more. Only a selection was taken, and strong results are over-represented in it overall.

Test system: Leishmania donovani
Test: Leishmania intramacrophage assay
Type: functional, organism-based
Design: scale not given: in the data most compounds retested in dose-response had high values

NCC(=O)N1CCC2(CC1)CN(C(=O)Cc1ccc(Cl)cc1)CCO2
Percent Effect (30.3 µM, […]): -4.476%

Cc1nccn1C1CCCN(C(=O)c2cccc(Cn3ccnc3)c2)C1 (configuration not stated)
Percent Effect (30 µM): 43.46%

CCN(CCO)C[C@@H]1CN(C(=O)c2sc3ccccc3c2C)C[C@@H]1CO
Percent Effect (30.3 µM, […]): -0.1561%

COc1ccc(-c2nc(CC(=O)N(C)CCC#N)cs2)cc1OC
Percent Effect (30.3 µM, […]): 0.3942%

CN(CC1CC1)C(=O)Cc1csc(-c2ncccn2)n1
Percent Effect (30.3 µM, […]): 39.01%

CN(CCC#N)C(=O)Cc1csc(-c2ncccn2)n1
Percent Effect (30.3 µM, […]): 54.73%

COCC1CCCCN1C(=O)c1cc(-c2cccc(OC)c2)n[nH]1 (configuration not stated)
Percent Effect (30.3 µM, […]): -0.5575%

COCC(=O)NCCc1nc(N(C)C)ncc1-c1ccncc1
Percent Effect (30.3 µM, […]): 29.7%

Cn1cc(CN2CC[C@@H]3[C@@H]2CCN3C(=O)c2cccc(F)c2)cn1.O=C(O)C(F)(F)F
Percent Effect (30.3 µM, […]): 56.05%

Cn1cc(C(=O)N2CC[C@@H]3[C@@H]2CCN3Cc2ccccc2)cn1.O=C(O)C(F)(F)F
Percent Effect (30.3 µM, […]): 4.091%

Cn1cc(C(=O)N2CC[C@@H]3[C@@H]2CCN3Cc2cccc(F)c2)cn1.O=C(O)C(F)(F)F
Percent Effect (30 µM, 30.03 µM): 2.666%

Cc1oncc1C(=O)N1CC[C@H]2CO[C@H](CN3CCCC3)[C@H]2C1
Percent Effect (30.3 µM, […]): 5.899%

COc1c(CNC2CCc3cc(F)ccc32)c(C)nn1C.Cl (configuration not stated)
Percent Effect (30 µM, 30.03 µM): 46.26%

COc1c(CNC2CCSc3ccc(F)cc32)c(C)nn1C.Cl (configuration not stated)
Percent Effect (30 µM, 30.03 µM): 60.68%

COc1c(CNC2CCc3c(F)cccc32)c(C)nn1C.Cl (configuration not stated)
Percent Effect (30 µM): 34.02%

COc1c(CNC2CCc3c(Cl)cccc32)c(C)nn1C.Cl (configuration not stated)
Percent Effect (30 µM, 30.03 µM): 56.04%

COc1c(CNC2CCCOc3ccc(F)cc32)c(C)nn1C.Cl (configuration not stated)
Percent Effect (30.3 µM, […]): 19.28%

COc1c(CNC2CCOc3c(Cl)cccc32)c(C)nn1C.Cl (configuration not stated)
Percent Effect (30.3 µM, […]): 30.91%

COc1ccc(F)c(CNC2CCCc3nc(N(C)C)ncc32)c1 (configuration not stated)
Percent Effect (30.3 µM, […]): 34.48%

O=C(c1ccccc1)N1CC2(CCNC2)OCc2ccccc21 (configuration not stated)
Percent Effect (30.3 µM, […]): 23.45%

O=C(C1CCCC1)N1CC2(CCNC2)OCc2ccccc21 (configuration not stated)
Percent Effect (30.3 µM, […]): 12.94%

O=C(c1ccc(Cl)cc1)N1CC2(CCNC2)OCc2ccccc21 (configuration not stated)
Percent Effect (30.3 µM, […]): 67.31%

Cc1noc(CSc2ccc(C(F)(F)F)cn2)n1
Percent Effect (30.3 µM, […]): 27.73%

CCCc1nc(C)c(C(=O)NCCn2ccnc2)s1
Percent Effect (30.3 µM, […]): -7.791%

O=C(C[S+]([O-])Cc1cccc(Cl)c1)NC1CCCC1 (configuration not stated)
Percent Effect (30.3 µM, […]): 13.89%

Cl.Cl.Clc1cccc(C[C@@H]2NCCC[C@@H]2Nc2ccccc2)c1
Percent Effect (30.3 µM, […]): 98.87%

Cl.Cl.Clc1cccc(C[C@@H]2NCCC[C@@H]2Nc2cccc(Cl)c2)c1
Percent Effect (30.3 µM, […]): 98%

O=C1NCCCc2[nH]c(Cc3cccc(Cl)c3)nc21
Percent Effect (30.3 µM, […]): 16.75%

Cl.O=C(OCC1CCCN1)c1cccc(NC(=O)c2ccco2)c1 (configuration not stated)
Percent Effect (30.3 µM, […]): 19.64%

CCOc1ccc(Cl)cc1C1CCCN1.Cl (configuration not stated)
Percent Effect (30 µM, 30.03 µM): 7.031%

O=C(Cc1cccc(Cl)c1)N[C@@H]1CCNC[C@H]1O
Percent Effect (30 µM, 30.03 µM): -4.847%

Cl.Clc1cccc(N[C@H]2CCCN[C@H]2Cc2ccccc2)c1
Percent Effect (30.3 µM, […]): 98.49%

O=C(NCCc1cccc(Cl)c1)C1CCOCC1
Percent Effect (30.3 µM, […]): -10.81%

CCn1cc2c(n1)C(COC)CN(Cc1ccccn1)C2 (configuration not stated)
Percent Effect (30 µM, 30.03 µM): -30.8%

O=C(c1csc(-c2ncccn2)n1)N1CCN(C2CCCC2)CC1
Percent Effect (30.3 µM, […]): 15.8%

N#Cc1ccc(OC[C@]23COC[C@H]2CN(c2ncccn2)C3)nc1
Percent Effect (30.3 µM, […]): -11.64%

COc1cc(N2C[C@@H]3COC[C@]3(COc3ccccn3)C2)ncn1.O=C(O)C(F)(F)F.O=C(O)C(F)(F)F
Percent Effect (30.3 µM, […]): 12.8%

COc1cc(N2C[C@@H]3COC[C@]3(COc3ccc(C#N)cn3)C2)ncn1
Percent Effect (30 µM, 30.03 µM): 56.85%

Cc1csc(NC(=O)[C@@H]2C[C@H]3[C@H](CCN3S(C)(=O)=O)O2)n1
Percent Effect (30.3 µM, […]): 37.69%

CCOCCNc1nc(C2CCCC2)nc2c1cnn2C
Percent Effect (30 µM, 30.03 µM): 33.9%

Cn1ncc2c(NCCCOc3cccnc3)nc(C3CCCC3)nc21
Percent Effect (30.3 µM, […]): 7.938%

Cn1ncc2c(NCCOc3ccc(F)cc3)nc(C3CCCC3)nc21
Percent Effect (30 µM, 30.03 µM): 50.15%

CC[C@H]1CN(C(=O)C2CC2)CC[C@H]1CC(=O)NCCN1CCOCC1
Percent Effect (30.3 µM, […]): -123.3%

CN(Cc1n[nH]c2c1CCC2)C(=O)c1cccc(CCC(C)(C)O)c1
Percent Effect (30.3 µM, […]): 57.38%

CN(Cc1cc[nH]n1)C(=O)c1cccc(CCC(C)(C)O)c1
Percent Effect (30 µM, 30.03 µM): 14.32%

CN(Cc1n[nH]c2c1CCCC2)C(=O)c1cccc(CCC(C)(C)O)c1
Percent Effect (30.3 µM, […]): 22.46%

N#Cc1ccc(CN2CCN(C(=O)c3cc(C4CC4)[nH]n3)CC2)cc1
Percent Effect (30 µM, 30.03 µM): 47.32%

CC(C)(C)CN(CCC#N)C(=O)c1cccc(CN2CCCC2)c1
Percent Effect (30.3 µM, […]): 15.51%

Cc1cccnc1C(=O)N1CCCC(c2[nH]ncc2S(C)(=O)=O)C1 (configuration not stated)
Percent Effect (30 µM, 30.03 µM): -23.25%

CC(=O)N1CC[C@]2(O)CCN(Cc3nc(C)c[nH]3)C[C@@H]2C1
Percent Effect (30.3 µM, […]): 3.766%

O=C(O)C(F)(F)F.O=C(O)C(F)(F)F.c1cnc(N2C[C@H]3CCN(CCN4CCCC4)C[C@H]3C2)cn1
Percent Effect (30.3 µM, […]): 50.81%

O=C(C1CCCC1)N1C[C@@H]2CCN(c3cnccn3)C[C@@H]2C1.O=C(O)C(F)(F)F
Percent Effect (30.3 µM, […]): 10.31%

O=C(O)C(F)(F)F.c1cnc(N2C[C@H]3CCN(CC4CC4)C[C@H]3C2)cn1
Percent Effect (30.3 µM, […]): 30.4%

COC(=O)c1ccc(OC)c(OC23CCCN(CC2)C3)c1 (configuration not stated)
Percent Effect (30.3 µM, […]): -2.222%

COc1ccc(SCC2CNc3nc4ccccc4c(=O)n32)cc1 (configuration not stated)
Percent Effect (30.3 µM, […]): 24.33%

O=C(NCCNc1ccc(C(F)(F)F)cn1)c1ccc(F)cc1Cl
Percent Effect (30 µM): 35.81%

Cc1cc2c(cc1CN1CCCCC1CCn1ccnc1C)OCO2 (configuration not stated)
Percent Effect (30.3 µM, […]): 16.68%

Cc1nccn1CCC1CCCCN1Cc1ccc(O)cc1Cl (configuration not stated)
Percent Effect (30.3 µM, […]): 62.65%

Cc1nccn1CCC1CCCCN1Cc1ccncc1 (configuration not stated)
Percent Effect (30 µM, 30.03 µM): 14.55%

COc1ccc(CCN2CCCC(CN(C)Cc3ccc(C)o3)C2)cc1 (configuration not stated)
Percent Effect (30 µM, 30.03 µM): 48.36%

COc1ccccc1CCN1CCCC(CN(C)Cc2ccc(C)o2)C1 (configuration not stated)
Percent Effect (30.3 µM, […]): 51.06%

COc1ccccc1CCN1CCCC(CN(C)Cc2c[nH]c(C)n2)C1 (configuration not stated)
Percent Effect (30.3 µM, […]): 23.77%
